The supplement of paper PMC10849652
Of roughly 8,800 targets only a part is listed; those with a hit were picked by preference. About 0.5% of all pairs of compound and target were hits. A number with no mark means an inactive call.

Columns and labels:
Assay in all cases: log2 fold change, soluble protein after heating vs DMSO (PISA); higher = thermal stabilisation; K562 lysate, 10 uM; active = over 0.2 and 3.5 SD of the protein, either way, in both replicates (recomputed)
nilotinib = compound: Cc1cn(-c2cc(NC(=O)c3ccc(C)c(Nc4nccc(-c5cccnc5)n4)c3)cc(C(F)(F)F)c2)cn1 [nilotinib]
Summary of the method: (§1)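 Soluble protein was defined as the supernatant remaining after 21,000xg for 90 min, following pooling of heated aliquots and adjustment to 0.5% NP-40 at 4°C. Before that, crude K562 extract at 1 mg/mL protein in PBS pH 7.4 with 1 mM MgCl2 was treated with 10 μM compound for 30 min and heated for 3 min across 48°C-58°C. Quantification used TMTpro 16plex LC-MS/MS with channel sums equalised, and values are log-two fold changes in thermal stability relative to solvent controls from duplicates.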

[1] = compound: Cc1nc(Nc2n[nH]c3c2CN(C(=O)N[C@H](CN(C)C)c2ccccc2)C3(C)C)c2sccc2n1
Summary of the method: as §1

dasatinib = compound: Cc1nc(Nc2ncc(C(=O)Nc3c(C)cccc3Cl)s2)cc(N2CCN(CCO)CC2)n1 [dasatinib]
Summary of the method: as §1

[2] = compound: Cc1ncc(-c2ccnc(Nc3ccc(S(C)(=O)=O)cc3)n2)n1C(C)C
Summary of the method: as §1

[3] = compound: Cn1cc(-c2ccc3c(c2)CCN3C(=O)Cc2cccc(C(F)(F)F)c2)c2c(N)ncnc21
Summary of the method: as §1

quisinostat = compound: Cn1cc(CNCC2CCN(c3ncc(C(=O)NO)cn3)CC2)c2ccccc21 [quisinostat]
Summary of the method: as §1

tipifarnib = compound: Cn1cncc1[C@@](N)(c1ccc(Cl)cc1)c1ccc2c(c1)c(-c1cccc(Cl)c1)cc(=O)n2C [tipifarnib]
Summary of the method: as §1

[4] = compound: NC(=O)Nc1cc(-c2cccc(F)c2)sc1C(=O)N[C@H]1CCCNC1
Summary of the method: as §1

[5] = compound: NC(=O)c1cnc(N[C@@H]2CCCC[C@@H]2N)nc1Nc1cccc(-n2nccn2)c1
Summary of the method: as §1

[6] = compound: NC1(c2ccc(-c3nc4ccn5c(=O)[nH]nc5c4cc3-c3ccccc3)cc2)CCC1
Summary of the method: as §1

UniProt Q9BPY3, sequence (Q9BPY3 whole entry, looked up): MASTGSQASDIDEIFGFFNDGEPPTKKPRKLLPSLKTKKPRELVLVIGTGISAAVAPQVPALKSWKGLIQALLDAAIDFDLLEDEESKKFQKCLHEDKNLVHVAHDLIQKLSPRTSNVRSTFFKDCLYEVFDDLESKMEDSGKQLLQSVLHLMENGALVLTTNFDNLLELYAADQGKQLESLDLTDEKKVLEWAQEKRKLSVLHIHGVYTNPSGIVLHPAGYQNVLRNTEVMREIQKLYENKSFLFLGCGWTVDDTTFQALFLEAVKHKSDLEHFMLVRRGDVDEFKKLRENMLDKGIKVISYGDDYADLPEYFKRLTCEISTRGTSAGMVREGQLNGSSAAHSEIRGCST
UniProt P37268, sequence (P37268 whole entry, looked up): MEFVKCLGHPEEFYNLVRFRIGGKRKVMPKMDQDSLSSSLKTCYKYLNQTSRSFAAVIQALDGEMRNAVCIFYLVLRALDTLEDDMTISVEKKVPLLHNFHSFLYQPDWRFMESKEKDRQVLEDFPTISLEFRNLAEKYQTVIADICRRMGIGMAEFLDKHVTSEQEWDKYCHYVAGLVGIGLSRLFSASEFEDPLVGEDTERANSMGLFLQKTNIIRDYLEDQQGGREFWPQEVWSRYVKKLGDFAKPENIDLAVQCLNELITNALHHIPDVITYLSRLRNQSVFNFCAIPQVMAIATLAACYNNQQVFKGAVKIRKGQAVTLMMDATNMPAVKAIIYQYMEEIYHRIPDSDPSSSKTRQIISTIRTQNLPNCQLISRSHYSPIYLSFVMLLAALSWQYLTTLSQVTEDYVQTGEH
UniProt Q9Y5Q0, sequence (Q9Y5Q0 whole entry, looked up): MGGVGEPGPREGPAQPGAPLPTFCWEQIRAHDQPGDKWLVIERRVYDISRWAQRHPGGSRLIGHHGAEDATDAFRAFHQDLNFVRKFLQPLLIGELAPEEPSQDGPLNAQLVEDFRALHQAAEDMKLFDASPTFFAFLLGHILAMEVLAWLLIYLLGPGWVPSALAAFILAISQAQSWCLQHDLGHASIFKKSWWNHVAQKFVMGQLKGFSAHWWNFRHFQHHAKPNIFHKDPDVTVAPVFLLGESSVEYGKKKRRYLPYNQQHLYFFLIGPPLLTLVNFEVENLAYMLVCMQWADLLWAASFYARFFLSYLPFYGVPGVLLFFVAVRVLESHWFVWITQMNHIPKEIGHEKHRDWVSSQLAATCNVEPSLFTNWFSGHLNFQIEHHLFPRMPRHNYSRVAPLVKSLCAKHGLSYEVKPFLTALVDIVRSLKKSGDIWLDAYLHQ
UniProt O95208, sequence (O95208 whole entry, looked up): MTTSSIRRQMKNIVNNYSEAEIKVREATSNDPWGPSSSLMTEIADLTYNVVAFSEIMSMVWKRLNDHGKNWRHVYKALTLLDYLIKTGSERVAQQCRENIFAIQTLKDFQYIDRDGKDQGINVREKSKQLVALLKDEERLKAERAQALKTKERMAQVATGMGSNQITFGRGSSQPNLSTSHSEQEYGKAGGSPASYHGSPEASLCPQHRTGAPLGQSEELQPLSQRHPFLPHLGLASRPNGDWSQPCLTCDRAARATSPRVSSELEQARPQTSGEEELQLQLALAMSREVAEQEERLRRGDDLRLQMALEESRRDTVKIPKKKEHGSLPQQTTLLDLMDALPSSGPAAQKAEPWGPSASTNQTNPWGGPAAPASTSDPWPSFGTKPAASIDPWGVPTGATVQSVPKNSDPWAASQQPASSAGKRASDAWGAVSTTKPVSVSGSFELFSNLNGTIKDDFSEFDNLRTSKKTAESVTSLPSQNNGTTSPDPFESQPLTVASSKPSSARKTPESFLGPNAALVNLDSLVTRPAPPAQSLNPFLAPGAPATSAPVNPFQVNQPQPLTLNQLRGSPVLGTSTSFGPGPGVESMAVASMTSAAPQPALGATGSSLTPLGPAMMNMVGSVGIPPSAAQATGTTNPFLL
UniProt Q9NZJ0, sequence (Q9NZJ0 whole entry, looked up): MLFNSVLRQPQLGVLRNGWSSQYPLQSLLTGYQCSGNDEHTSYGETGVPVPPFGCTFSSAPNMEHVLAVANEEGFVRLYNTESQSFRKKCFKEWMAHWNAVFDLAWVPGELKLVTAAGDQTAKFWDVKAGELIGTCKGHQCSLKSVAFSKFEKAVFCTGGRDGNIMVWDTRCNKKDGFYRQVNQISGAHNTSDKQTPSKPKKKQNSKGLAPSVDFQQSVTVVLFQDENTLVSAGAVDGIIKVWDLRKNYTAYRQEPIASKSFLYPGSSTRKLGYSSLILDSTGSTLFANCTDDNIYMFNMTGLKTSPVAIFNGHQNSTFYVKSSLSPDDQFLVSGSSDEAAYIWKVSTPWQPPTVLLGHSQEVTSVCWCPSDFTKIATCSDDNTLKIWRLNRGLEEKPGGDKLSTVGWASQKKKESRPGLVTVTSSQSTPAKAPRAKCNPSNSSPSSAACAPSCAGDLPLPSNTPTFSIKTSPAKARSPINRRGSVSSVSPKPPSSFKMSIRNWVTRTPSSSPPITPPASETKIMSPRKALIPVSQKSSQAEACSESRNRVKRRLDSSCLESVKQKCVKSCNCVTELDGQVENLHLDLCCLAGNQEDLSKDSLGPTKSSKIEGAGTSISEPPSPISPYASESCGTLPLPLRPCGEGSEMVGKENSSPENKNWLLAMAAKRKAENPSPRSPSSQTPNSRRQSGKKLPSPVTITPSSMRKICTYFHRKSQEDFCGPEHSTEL
UniProt P0C2W1, sequence (P0C2W1 whole entry, looked up): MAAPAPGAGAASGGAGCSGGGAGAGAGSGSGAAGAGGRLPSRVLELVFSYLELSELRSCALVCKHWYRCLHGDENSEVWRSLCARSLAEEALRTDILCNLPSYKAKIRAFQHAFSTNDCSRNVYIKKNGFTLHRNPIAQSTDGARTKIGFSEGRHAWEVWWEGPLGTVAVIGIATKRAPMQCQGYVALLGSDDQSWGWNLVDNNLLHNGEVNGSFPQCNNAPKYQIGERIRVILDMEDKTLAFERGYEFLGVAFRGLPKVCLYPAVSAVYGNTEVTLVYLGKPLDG
UniProt P02792, sequence (P02792 whole entry, looked up): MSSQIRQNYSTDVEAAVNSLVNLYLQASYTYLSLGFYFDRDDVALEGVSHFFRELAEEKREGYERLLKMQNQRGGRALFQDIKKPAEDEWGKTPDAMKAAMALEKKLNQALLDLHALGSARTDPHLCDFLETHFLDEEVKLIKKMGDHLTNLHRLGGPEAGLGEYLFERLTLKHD
UniProt Q9BQS8, sequence (Q9BQS8 whole entry, looked up): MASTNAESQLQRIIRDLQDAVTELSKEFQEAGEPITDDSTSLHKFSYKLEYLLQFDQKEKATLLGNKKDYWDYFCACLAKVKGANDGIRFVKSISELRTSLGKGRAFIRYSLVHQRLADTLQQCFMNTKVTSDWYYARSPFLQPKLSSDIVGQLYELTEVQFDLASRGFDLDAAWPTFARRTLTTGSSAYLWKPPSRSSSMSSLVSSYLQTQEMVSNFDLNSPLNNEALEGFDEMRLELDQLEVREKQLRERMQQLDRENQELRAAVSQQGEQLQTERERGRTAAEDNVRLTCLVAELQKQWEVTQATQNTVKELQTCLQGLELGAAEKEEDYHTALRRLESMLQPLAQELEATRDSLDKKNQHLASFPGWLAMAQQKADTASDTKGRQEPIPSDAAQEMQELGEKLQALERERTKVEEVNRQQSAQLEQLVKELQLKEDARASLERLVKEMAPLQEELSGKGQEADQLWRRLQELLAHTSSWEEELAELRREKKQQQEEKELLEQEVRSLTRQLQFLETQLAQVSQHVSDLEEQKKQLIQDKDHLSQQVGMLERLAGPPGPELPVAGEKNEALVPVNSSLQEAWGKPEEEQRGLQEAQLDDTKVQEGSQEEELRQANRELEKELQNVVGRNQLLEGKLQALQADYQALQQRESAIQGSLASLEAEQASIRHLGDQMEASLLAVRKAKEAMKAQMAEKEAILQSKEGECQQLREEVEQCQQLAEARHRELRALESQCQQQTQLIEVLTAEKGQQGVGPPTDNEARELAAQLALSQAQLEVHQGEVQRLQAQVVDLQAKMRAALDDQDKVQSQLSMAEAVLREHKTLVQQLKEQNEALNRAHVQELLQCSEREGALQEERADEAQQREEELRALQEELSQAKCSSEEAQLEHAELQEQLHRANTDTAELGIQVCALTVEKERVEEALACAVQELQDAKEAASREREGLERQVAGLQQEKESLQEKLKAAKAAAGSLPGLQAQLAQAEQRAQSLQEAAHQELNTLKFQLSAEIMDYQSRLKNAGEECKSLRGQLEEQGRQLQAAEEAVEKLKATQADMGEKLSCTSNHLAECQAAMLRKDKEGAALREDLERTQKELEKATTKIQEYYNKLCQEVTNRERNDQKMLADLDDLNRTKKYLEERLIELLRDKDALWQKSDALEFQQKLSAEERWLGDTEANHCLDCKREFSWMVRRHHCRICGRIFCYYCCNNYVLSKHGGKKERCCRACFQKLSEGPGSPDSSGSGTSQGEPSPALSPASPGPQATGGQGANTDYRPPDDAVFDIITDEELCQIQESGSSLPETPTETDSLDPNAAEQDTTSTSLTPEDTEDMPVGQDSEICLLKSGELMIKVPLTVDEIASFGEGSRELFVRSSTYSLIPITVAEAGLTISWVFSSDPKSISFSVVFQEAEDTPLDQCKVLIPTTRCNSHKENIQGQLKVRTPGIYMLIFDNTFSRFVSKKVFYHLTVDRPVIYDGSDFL
UniProt Q13347, sequence (Q13347 whole entry, looked up): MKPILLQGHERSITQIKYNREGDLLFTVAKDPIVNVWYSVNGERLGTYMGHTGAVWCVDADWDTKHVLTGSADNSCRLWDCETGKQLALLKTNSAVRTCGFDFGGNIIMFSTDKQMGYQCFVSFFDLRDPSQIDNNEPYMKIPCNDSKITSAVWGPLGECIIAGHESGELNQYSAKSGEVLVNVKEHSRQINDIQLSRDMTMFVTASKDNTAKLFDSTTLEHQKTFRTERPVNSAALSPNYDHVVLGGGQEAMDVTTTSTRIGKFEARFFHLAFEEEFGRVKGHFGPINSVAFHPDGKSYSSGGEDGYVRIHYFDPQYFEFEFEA
UniProt P62942, sequence (P62942 whole entry, looked up): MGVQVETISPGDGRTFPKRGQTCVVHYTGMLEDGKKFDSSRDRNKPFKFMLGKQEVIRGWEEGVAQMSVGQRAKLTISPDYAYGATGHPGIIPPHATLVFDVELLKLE

Target | log2 fold change (nilotinib) | log2 fold change [1] | log2 fold change (dasatinib) | log2 fold change [2] | log2 fold change [3] | log2 fold change (quisinostat) | log2 fold change (tipifarnib) | log2 fold change [4] | log2 fold change [5] | log2 fold change [6]
FYCO1 isoform 4 (UniProt Q9BQS8) | -0.02 | -0.022 | 0.011 | 0.016 | 0.031 | -0.014 | -0.012 | 0.019 | 0.015 | -0.008
FKBP1A (UniProt P62942) | 0.023 | 0.002 | -0.005 | 0.081 | -0.103 | 0.012 | 0.038 | -0.005 | 0.002 | -0.039
FDFT1 (UniProt P37268) | 0.032 | -0.048 | -0.012 | -0.037 | -0.008 | -0.014 | -0.053 | 0.005 | 0.042 | -0.025
EEF1AKNMT (UniProt Q8N6R0) | 0.006 | -0.008 | -0.044 | -0.011 | 0.043 | -0.093 | -0.003 | 0.045 | -0.013 | 0.01
FBLL1 (UniProt A6NHQ2) | 0.006 | -0.015 | -0.048 | -0.101 | 0 | -0.07 | -0.009 | 0.026 | -0.037 | 0
GEMIN4 (UniProt P57678) | -0.001 | -0.014 | -0.047 | -0.001 | 0.101 | -0.056 | 0.006 | 0.077 | -0.001 | -0.097
EPB41, A0A2R8Y6D0 | -0.033 | 0.312 | 0.091 | -0.044 | -0.021 | -0.017 | -0.055 | 0.043 | -0.042 | -0.054
EIF3I (UniProt Q13347) | 0.022 | -0.004 | -0.018 | 0.013 | 0.044 | -0.009 | 0.018 | 0.036 | 0 | -0.013
EXOC6 (UniProt Q8TAG9) | -0.002 | 0.01 | -0.063 | 0.022 | 0.064 | -0.023 | -0.044 | 0.068 | 0.024 | -0.064
EFCAB14 (UniProt O75071) | -0.16 | 0.016 | 0.049 | 0.001 | -0.005 | -0.001 | 0.013 | 0.053 | -0.005 | 0.013
EWSR1 isoform 5 (UniProt Q01844) | -0.766 (active) | 0.019 | 0.004 | 0.036 | -0.049 | -0.025 | 0.082 | 0.013 | -0.002 | 0.024
FHOD1 (UniProt Q9Y613) | 0.005 | 0.017 | -0.05 | -0.007 | 0.002 | 0.017 | -0.017 | 0.039 | 0.014 | 0.023
EXOC1 (UniProt Q9NV70) | -0.005 | 0.013 | -0.067 | 0.013 | 0.097 | 0.024 | 0.005 | 0.024 | 0.012 | -0.032
GAPDH (UniProt P04406) | 0.045 | -0.026 | -0.001 | -0.023 | 0 | 0.114 | 0.042 | 0 | -0.019 | 0.018
EPN2 (UniProt O95208) | -0.001 | 0.01 | -0.011 | 0.017 | 0.054 | -0.016 | -0.07 | 0.021 | 0.01 | -0.016
EHD2 (UniProt Q9NZN4) | 0.007 | -0.02 | -0.018 | 0.019 | -0.084 | -0.074 | -0.047 | 0.09 | 0.029 | -0.042
FADS3 (UniProt Q9Y5Q0) | -0.091 | 0.216 | 0.102 | 0.166 | -0.061 | -0.019 | -0.081 | -0.008 | -0.069 | 0.07
GALNT2 (UniProt Q10471) | -0.02 | -0.054 | 0.003 | 0.008 | 0.008 | 0.081 | -0.067 | -0.004 | -0.002 | -0.031
EDC3 (UniProt Q96F86) | 0.045 | 0.016 | -0.022 | -0.031 | 0.004 | -0.006 | -0.069 | -0.019 | -0.014 | 0.017
FTL (UniProt P02792) | -0.039 | 0.035 | -0.03 | -0.038 | -0.012 | 0.043 | 0.017 | 0.091 | 0.009 | 0.06
EP300 (UniProt Q09472) | 0.036 | 0.037 | -0.028 | 0.081 | 0.007 | 0.03 | -0.043 | 0.036 | 0.023 | 0.046
GAMT (UniProt Q14353) | -0.017 | 0.022 | 0.03 | 0.129 | -0.025 | -0.043 | -0.137 | 0.024 | -0.016 | -0.002
FAM118B (UniProt Q9BPY3) | -0.018 | 0.002 | -0.039 | -0.009 | -0.008 | -0.06 | -0.015 | 0.021 | 0.032 | -0.007
EPB41 (UniProt P11171) | -0.01 | 0.024 | 0 | -0.007 | 0.031 | 0.039 | 0.011 | 0.003 | 0.012 | 0.003
ERBIN isoform 8 (UniProt Q96RT1) | 0.012 | -0.027 | 0.051 | -0.015 | 0.018 | -0.029 | -0.005 | 0.018 | 0 | 0.001
DTL (UniProt Q9NZJ0) | 0.005 | -0.022 | 0.044 | -0.052 | 0.066 | -0.227 (active) | 0.036 | 0.025 |  | 0.048
EIF3I (UniProt Q5TFK1) | 0.108 | -0.239 |  | -0.035 |  |  | -0.511 |  | 0.387 | 
FBXO45 (UniProt P0C2W1) | 0.025 | 0.028 |  | -0.088 |  | -0.006 | -0.011 | 0.008 | 0.147 | -0.002
